Results from paper PMC5540273 (PLoS ONE, 2017).

Experiments:
Settings in all cases: concentration: 1 μM, replicates: in singlicate; n = 1
MLK1 = test system: T1, MLK1
T1 construct: gene MAP3K9

MLK2 = test system: MLK2
MLK3 = test system: MLK3
MRCKA = test system: MRCKA
MRCKB = test system: T2, MRCKB
T2 construct: gene CDC42BPB

MST1R = test system: MST1R
MST1 = test system: T3, MST1
T3 construct: gene STK4

MST2 = test system: T4, MST2
T4 construct: gene STK3

MST3 = test system: T5, MST3
T5 construct: gene STK24

MST4 = test system: MST4
MTOR = test system: MTOR
MUSK = test system: MUSK
MYLK2 = test system: MYLK2
MYLK4 = test system: MYLK4
MYLK = test system: MYLK
MYO3A = test system: MYO3A
MYO3B = test system: MYO3B
NDR1 = test system: T6, NDR1
T6 construct: gene STK38

NDR2 = test system: NDR2
NEK10 = test system: NEK10
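Also: KINOMEscan kinase panel screen.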

Row | SMILES | %Inh (MLK1) [%] | %Inh (MLK2) [%] | %Inh (MLK3) [%] | %Inh (MRCKA) [%] | %Inh (MRCKB) [%] | %Inh (MST1R) [%] | %Inh (MST1) [%] | %Inh (MST2) [%] | %Inh (MST3) [%] | %Inh (MST4) [%] | %Inh (MTOR) [%] | %Inh (MUSK) [%] | %Inh (MYLK2) [%] | %Inh (MYLK4) [%] | %Inh (MYLK) [%] | %Inh (MYO3A) [%] | %Inh (MYO3B) [%] | %Inh (NDR1) [%] | %Inh (NDR2) [%] | %Inh (NEK10) [%]
1 | Cl.Cl.NC(CNC(=O)c1cc(Br)c(-c2ccnc3[nH]ccc23)s1)c1ccccc1 (centres unmarked) [GSK1322949] | 0 | 0 | 0 | 29 | 93.7 | 5 | 0 | 26 | 5 | 3 | 26 | 22 | 27 | 97.2 | 62 | 34 | 0 | 96.4 | 95.5 | 1
2 | COc1ccc(NC(=O)c2ccoc2)cc1-c1ccc(C(=O)NCC2CC2)cc1 [GW810437] | 0 | 25 | 0 | 0 | 19 | 0 | 22 | 8 | 1 | 0 | 36 | 0 | 0 | 0 | 0 | 7 | 21 | 32 | 16 | 16
3 | COc1cccc2c(-c3ccncc3)c(-c3ccc(F)cc3)nn12 [GW468513] | 0 | 1 | 4 | 60 | 67 | 15 | 31 | 0 | 0 | 0 | 20 | 21 | 0 | 0 | 12 | 4 | 0 | 8 | 0 | 0
4 | CCn1c(-c2nonc2N)nc2c(-c3ccccc3)ncc(OCCCN)c21.O=C(O)C(F)(F)F.O=C(O)C(F)(F)F [GSK260205] | 0 | 0 | 0 | 99.9 | 99.3 | 45 | 52 | 0 | 38 | 71 | 20 | 0 | 0 | 0 | 33 | 27 | 0 | 23 | 0 | 9
5 | Nc1ncc(-c2ccc3nccc(-c4ccncc4)c3c2)cc1S(=O)(=O)N1CCCCC1 [GSK1693850] | 0 | 0 | 7 | 12 | 0 | 35 | 8 | 25 | 29 | 0 | 100 | 0 | 0 | 10 | 22 | 22 | 0 | 30 | 2 | 54
6 | CN(C)c1ncnc2nc[nH]c12 [SKF-31736] | 0 | 0 | 0 | 11 | 0 | 0 | 0 | 0 | 19 | 1 | 54 | 14 | 0 | 30 | 0 | 0 | 0 | 35 | 24 | 21
7 | O=C(O)C(F)(F)F.O=c1[nH]ccc2nc(N[C@@H]3CCNC3)nc(Nc3cc(Cl)cc(Cl)c3)c12 [GSK2188764] | 95.7 | 0 | 88 | 24 | 35 | 11 | 86 | 80 | 85 | 91.1 | 9 | 3 | 50 | 36 | 92.4 | 59 | 0 | 82 | 68 | 81
8 | COc1cccc(CC(=O)N2CCc3cc(-c4cn(C)c5ncnc(N)c45)ccc32)c1 [GSK2608899] | 32 | 41 | 20 | 2 | 0 | 45 | 98.8 | 100 | 31 | 27 | 8 | 27 | 64 | 7 | 20 | 38 | 18 | 22 | 0 | 7
9 | CC(C)NCC(Cc1ccccc1)NC(=O)c1cc(Br)c(-c2ccnc3[nH]ccc23)s1.Cl.Cl (centres unmarked) [GSK1383281] | 4 | 0 | 0 | 25 | 89 | 43 | 0 | 0 | 0 | 26 | 6 | 0 | 1 | 79 | 56 | 19 | 0 | 90.3 | 65 | 2
10 | Cc1ccc(Nc2ccnc(Nc3ccc(C)c(F)c3)n2)cc1O.Cl [GW582868] | 60 | 0 | 45 | 0 | 0 | 18 | 0 | 9 | 0 | 0 | 15 | 12 | 0 | 29 | 9 | 2 | 0 | 0 | 0 | 0
